Inconclusive results are not listed. The source made the active and inactive calls. Rule for the calls, unless noted: active = hit-call score of the fitted dose curve at least 0.9, where 1 is the maximum; inactive = score below 0.9.
What was measured:
[1] = read-out: Monokine induced gamma interferon (MIG), CXCL9 (gene 4283); test: BSK_3C_MIG: BioMAP Diversity Plus: 3C Assay for Monokine induced gamma interferon (MIG) Biomarker Activity (AID 2283021); settings: primary human endothelial cells (HUVEC); actives raise or lower the signal;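 for AC50: MIG protein level measured by immunoassay in the treated endothelial cultures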
How it was run: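 Read-out is ELISA detection of MIG on human umbilical vein endothelial cells, taken 24 h after dosing. Gain or loss of signal was scored relative to DMSO controls using bidirectional curve fitting.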

[2] = molecular target: human Vitamin D Receptor (VDR), VDR (gene 7421) (UniProt P11473); test: ATG_VDR_TRANS: Attagene TRANS-FACTORIAL HepG2 Assay for human Vitamin D Receptor (VDR) (AID 2283022; active = hit-call score of the fitted dose curve at least 0.9, where 1 is the maximum)
How it was run: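 Fluorescence of labelled reporter cDNA fragments, resolved by capillary electrophoresis, gives mRNA induction after 24 h treatment of HepG2 cells carrying transfected Gal4-fusion reporter units. Activity is fitted in the positive direction with DMSO as baseline.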

[3] = BSK_3C_SRB: Viability Assessment in the BioMAP Diversity Plus: 3C Assay (AID 2283023); settings: primary human endothelial cells (HUVEC);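 note: fitted both ways against DMSO so a hit may be signal rise or drop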
How it was run: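 Cells were dosed with chemical, cultured 24 h, fixed with 10% TCA, stained with 0.1% SRB and read at 560 nm. Human umbilical vein endothelium was used; DMSO served as negative control and baseline.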

[4] = read-out: Matrix Metallopeptidase 1 (MMP1), MMP1 (gene 4312); test: BSK_BE3C_MMP1: BioMAP Diversity Plus: BE3C Assay for Matrix Metallopeptidase 1 (MMP1) Biomarker Activity (AID 2283024); settings: primary human bronchial epithelial cells; actives raise or lower the signal
How it was run: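 Human bronchial epithelial cells (BE3C system) exposed to compound for 24 h; MMP1 then quantified by ELISA. Activity was fitted in both directions relative to DMSO.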

[5] = BSK_3C_Vis: BioMAP Diversity Plus: 3C Assay for Morphology Visualization (AID 2283025); settings: primary human endothelial cells (HUVEC);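 note: fitted both ways so gain or loss versus DMSO counts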;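 for AC50: light microscopy image of cell morphology used as background control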
How it was run: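 Chemicals were added to primary human umbilical vein endothelium, cells were incubated 24 h, and morphology was then visualized by light microscopy. Gain or loss of signal was fitted bidirectionally relative to DMSO.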

[6] = read-out: Pselectin, SELP (gene 6403); test: BSK_4H_Pselectin: BioMAP Diversity Plus: 4H Assay for Pselectin Biomarker Activity (AID 2283026); settings: primary human endothelial cells (HUVEC); actives raise or lower the signal
How it was run: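 ELISA read-out of P-selectin on human umbilical vein endothelium after 24 h of dosing. Values derive from bidirectional fitting relative to DMSO. Parallel SRB protein staining flagged overt cytotoxicity.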

[7] = BSK_4H_SRB: Viability Assessment in the BioMAP Diversity Plus: 4H Assay (AID 2283027); settings: primary human endothelial cells (HUVEC);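 note: cells exposed to compound for 24 h before staining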;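 for AC50: curves fitted both ways versus DMSO so AC50 may be loss or gain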
How it was run: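 Human umbilical vein endothelial cells, 24 h after chemical dosing; total protein measured by 0.1% sulforhodamine B staining after 10% TCA fixation, read at 560 nm. Bidirectional fitting against DMSO.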

[8] = read-out: Thrombomodulin, THBD (gene 7056); test: BSK_3C_Thrombomodulin: BioMAP Diversity Plus: 3C Assay for Thrombomodulin Biomarker Activity (AID 2283029); settings: primary human endothelial cells (HUVEC); actives raise or lower the signal
How it was run: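 Read-out is ELISA of thrombomodulin on human umbilical vein endothelium 24 h after chemical dosing. Gain or loss of signal is scored relative to DMSO. Overt cytotoxicity is checked in parallel cultures by sulforhodamine B staining.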

[9] = read-out: Urokinase-type plasminogen activator receptor (uPAR), PLAUR (gene 5329); test: BSK_4H_uPAR: BioMAP Diversity Plus: 4H Assay for Urokinase-type plasminogen activator receptor (uPAR) Biomarker Activity (AID 2283030); settings: primary human endothelial cells (HUVEC); actives raise or lower the signal
How it was run: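 Chemicals are dosed onto human vascular endothelial primary cells (umbilical vein). After 24 h, uPAR is read by ELISA. Gain or loss of signal is fitted relative to DMSO.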

[10] = read-out: Vascular endothelial growth factor receptor 2 (Homo sapiens) (UniProt P35968); test: BSK_4H_VEGFRII: BioMAP Diversity Plus: 4H Assay for Vascular endothelial growth factor receptor 2 (VEGFR2) Biomarker Activity (AID 2283031); settings: primary human endothelial cells (HUVEC); actives raise or lower the signal;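 for AC50: cell-surface VEGFR2 protein level quantified by ELISA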
How it was run: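 VEGFRII levels on human vascular endothelial primary cells were determined by ELISA at 24 hours post-dosing, with gain- or loss-of-signal fitted against DMSO controls.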

[11] = read-out: Human Leukocyte Antigen - DR isotype (HLADR), HLA-DRA (gene 3122); test: BSK_BE3C_HLADR: BioMAP Diversity Plus: BE3C Assay for Human Leukocyte Antigen - DR isotype (HLADR) Biomarker Activity (AID 2283032); settings: primary human bronchial epithelial cells; actives raise or lower the signal
How it was run: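 ELISA read-out of HLA-DR on human lung bronchial epithelial primary cells, measured 24 h post-dosing. Both increases and decreases were scored relative to DMSO vehicle.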

[12] = read-out: Vascular cell adhesion molecule 1 (VCAM1), VCAM1 (gene 7412); test: BSK_4H_VCAM1: BioMAP Diversity Plus: 4H Assay for Vascular cell adhesion molecule 1 (VCAM1) Biomarker Activity (AID 2283033); settings: primary human endothelial cells (HUVEC); actives raise or lower the signal
How it was run: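 ELISA read-out of VCAM-1 on human umbilical vein endothelium 24 hours after chemical dosing; gain or loss of signal was fitted relative to DMSO, with sulforhodamine B staining of parallel cultures flagging overt cytotoxicity.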

[13] = read-out: Monokine induced gamma interferon (MIG), CXCL9 (gene 4283); test: BSK_BE3C_MIG: BioMAP Diversity Plus: BE3C Assay for Monokine induced gamma interferon (MIG) Biomarker Activity (AID 2283035); settings: primary human bronchial epithelial cells; actives raise or lower the signal
How it was run: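 Primary human bronchial epithelial cells treated for 24 h; MIG levels measured by ELISA, fitted bidirectionally versus DMSO. Parallel SRB total-protein staining assessed cytotoxicity.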

[14] = read-out: Transforming growth factor beta 1 (TGFb1), TGFB1 (gene 7040); test: BSK_BE3C_TGFb1: BioMAP Diversity Plus: BE3C Assay for Transforming growth factor beta 1 (TGFb1) Biomarker Activity (AID 2283036); settings: primary human bronchial epithelial cells; actives raise or lower the signal
How it was run: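 Primary human lung bronchial epithelial cells; compound exposure 24 h; TGF-b1 by ELISA; bidirectional fit, DMSO baseline. Parallel SRB total-protein staining for cytotoxicity.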

[15] = read-out: Plasminogen activator inhibitor-1 (PAI1), SERPINE1 (gene 5054); test: BSK_BE3C_PAI1: BioMAP Diversity Plus: BE3C Assay for Plasminogen activator inhibitor-1 (PAI1) Biomarker Activity (AID 2283037); settings: primary human bronchial epithelial cells; actives raise or lower the signal
How it was run: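 Primary human lung bronchial epithelial cells; chemical dosing; 24 h; PAI-1 measured by ELISA; bidirectional fit referenced to DMSO as negative control.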

[16] = read-out: urokinase plasminogen activator (uPA), PLAU (gene 5328); test: BSK_BE3C_uPA: BioMAP Diversity Plus: BE3C Assay for urokinase plasminogen activator (uPA) Biomarker Activity (AID 2283038); settings: primary human bronchial epithelial cells; actives raise or lower the signal
How it was run: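 Measured by ELISA: uPA from human primary bronchial epithelial cells 24 h after chemical treatment. Values derive from bidirectional curve fitting with DMSO serving as negative control. Total protein by SRB staining in parallel wells flagged overt cytotoxicity.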

[17] = read-out: Urokinase-type plasminogen activator receptor (uPAR), PLAUR (gene 5329); test: BSK_BE3C_uPAR: BioMAP Diversity Plus: BE3C Assay for Urokinase-type plasminogen activator receptor (uPAR) Biomarker Activity (AID 2283039); settings: primary human bronchial epithelial cells; actives raise or lower the signal
How it was run: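 Human bronchial epithelial primary cells; chemical exposure 24 h; uPAR by ELISA; bidirectional fit vs DMSO control.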

[18] = read-out: Interleukin-6 (IL6), IL6 (gene 3569); test: BSK_CASM3C_IL6: BioMAP Diversity Plus: CASM3C Assay for Interleukin-6 (IL6) Biomarker Activity for (AID 2283040); settings: primary human coronary artery smooth muscle cells; actives raise or lower the signal
[19] = read-out: Interferon-gamma inducible Protein 10 (IP10), CXCL10 (gene 3627); test: BSK_BE3C_IP10: BioMAP Diversity Plus: BE3C Assay for Interferon-gamma inducible Protein 10 (IP10) Biomarker Activity (AID 2283034); settings: primary human bronchial epithelial cells; actives raise or lower the signal
How it was run: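 Chemical is dosed onto human lung bronchial epithelial primary cells, cultures are incubated 24 h, and IP-10 is then quantified by ELISA. Gain or loss of signal is fitted in both directions relative to DMSO.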

[20] = BSK_BE3C_SRB: Viability Assessment in the BioMAP Diversity Plus: BE3C Assay (AID 2283028); settings: primary human bronchial epithelial cells;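 for AC50: fitted both ways so AC50 may mark signal gain or loss versus DMSO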
How it was run: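 Overt cytotoxicity was assessed as total protein in confluent human primary bronchial epithelial cultures 24 h after chemical addition, using 0.1% sulforhodamine B staining read at 560 nm.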

Measured: AC50

Sequence of human Vitamin D Receptor (VDR), VDR (gene 7421) (P11473 whole entry, looked up, the tested form may be a part): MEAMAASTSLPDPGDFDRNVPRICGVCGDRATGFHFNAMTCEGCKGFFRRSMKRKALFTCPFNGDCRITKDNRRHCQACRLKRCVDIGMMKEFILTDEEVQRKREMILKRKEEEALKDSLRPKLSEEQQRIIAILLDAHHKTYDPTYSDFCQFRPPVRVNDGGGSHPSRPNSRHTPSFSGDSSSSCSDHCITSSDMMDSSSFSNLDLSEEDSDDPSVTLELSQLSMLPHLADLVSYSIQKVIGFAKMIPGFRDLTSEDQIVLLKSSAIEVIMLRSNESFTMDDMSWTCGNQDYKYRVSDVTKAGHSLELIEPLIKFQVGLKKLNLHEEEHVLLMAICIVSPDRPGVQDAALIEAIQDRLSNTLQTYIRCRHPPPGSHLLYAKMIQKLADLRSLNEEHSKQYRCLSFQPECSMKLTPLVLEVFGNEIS

CNC(=O)N(C)c1nnc(C(C)(C)C)s1
not listed: [19] | [20]
inactive: all other assays above

CNC(=O)Oc1cccc2ccccc12
active: [3] 12.4 µM | [5] 13.7 µM | [6] 16.7 µM | [12] 20 µM
not listed: [8] | [20]
inactive: all other assays above

CCOc1nc(C(Cl)(Cl)Cl)ns1
not listed: [5] | [8] | [10]
inactive: all other assays above

COP(=S)(OC)Oc1ccc([N+](=O)[O-])c(C)c1
active: [3] 16.5 µM | [11] 20 µM
not listed: [5] | [20]
inactive: all other assays above

CCOP(=S)(OCC)Oc1nc(Cl)n(C(C)C)n1
active: [8] 3.97 µM
not listed: [5] | [19] | [20]
inactive: all other assays above

Cc1ccc(N=CN(C)C=Nc2ccc(C)cc2C)c(C)c1
active: [1] 34.5 µM | [3] 32.4 µM | [5] 16.3 µM | [6] 30 µM | [7] 32.3 µM | [20] 28.2 µM | [9] 37.5 µM | [10] 26 µM | [11] 26.7 µM | [12] 29.5 µM | [19] 30.5 µM | [13] 33.3 µM | [14] 34.1 µM | [15] 30.7 µM | [16] 35.4 µM | [18] 30.9 µM
inactive: [4] | [17]

CC1(C)CON(Cc2ccccc2Cl)C1=O
active: [14] 37.2 µM
not listed: [20]
inactive: all other assays above

Nc1c(Cl)c(Cl)nc(C(=O)O)c1Cl
not listed: [2] | [8]
inactive: all other assays above

CS(=O)(=O)c1cc(C(F)(F)F)ccc1C(=O)c1cnoc1C1CC1
not listed: [5] | [8] | [19] | [20]
inactive: all other assays above

Clc1nc(Cl)nc(Nc2ccccc2Cl)n1
active: [17] 0.293 µM
not listed: [8] | [19]
inactive: all other assays above

COCC(=O)N(c1c(C)cccc1C)C(C)C(=O)OC (stereo unspecified)
not listed: [2] | [8] | [19]
inactive: all other assays above

CC1(C)C(C(=O)OC(C#N)c2cccc(Oc3ccccc3)c2)C1(C)C (stereo unspecified)
active: [3] 10.1 µM | [6] 12.9 µM | [18] 30.9 µM
not listed: [5] | [20]
inactive: all other assays above

O=P(O)(O)CCCl
not listed: [2]
inactive: all other assays above
